The supplement of paper PMC3334620
Whole data set: some 33,000 sequences, median “E-score (-0.5 to 0.5)” near -0.017, cut for the highest 2% near 0.3. For the sample, the highest values were picked, then their nearest neighbours and some sequences at random.

molecular target: T1, Sut1 (UniProt P53032); assay: PBM E-score (8-mer binding enrichment) (E-score (-0.5 to 0.5)); higher = stronger / more preferred TF binding; details: protein concentration: 200 nM; construct: GST-full length
T1 sequence: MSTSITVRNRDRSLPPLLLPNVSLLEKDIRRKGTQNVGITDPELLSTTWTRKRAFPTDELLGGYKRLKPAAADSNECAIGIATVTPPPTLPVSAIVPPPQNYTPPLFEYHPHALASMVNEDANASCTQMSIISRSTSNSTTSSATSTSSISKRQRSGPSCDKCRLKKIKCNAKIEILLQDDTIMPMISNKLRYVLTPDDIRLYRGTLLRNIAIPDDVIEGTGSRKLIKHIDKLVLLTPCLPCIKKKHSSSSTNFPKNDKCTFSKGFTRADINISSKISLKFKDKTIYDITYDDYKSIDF
How it was run: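 Masliner-normalised scans of fluorescent anti-GST signal were the basis for scoring. That signal came from GST-tagged yeast transcription factors applied at about 100-200 nM to double-stranded universal all-10-mer Agilent arrays on fresh or once-stripped slides. Each ungapped eight-base word, pooled with its reverse complement, received an E-score from the Universal PBM Analysis Suite.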

Sequence	PBM E-score
TCACTCAA	0.0178
ACATTTAC	0.168
CTCCGATA	0.432
AATGGATC	0.0349
GGAAGAGA	0.0239
AGGACTCC	0.129
GTACGGAC	0.297
GTTGAAAA	0.104
AGTCCATG	-0.00201
CACCCGGA	0.251
AGAATCCG	0.00193
ACCCCCGG	-0.0829
GCGCCCGA	-0.17
GGATCGGA	0.277
CACCGACC	-0.226
CGTGGGTC	-0.162
ATTATTAG	0.144
AGCAGAAA	0.175
CAGACTAG	-0.288
AAGTCCGT	0.487
GTCCTAGA	-0.141
ATATAAAC	0.227
AGGACTCA	-0.114
TCCTTCGA	0.11

Sequence	PBM E-score
CAGGCCTA	-0.108
ATCGGATA	0.288
TATAACAA	0.319
AAATATAC	0.217
CTCCGACC	0.391
CGCGCACC	-0.0354
AATCACAT	0.139
ACCGGATA	0.0607
AGGAGTAC	-0.106
CAAACAAA	0.161
AATCCGGT	0.258
CAACGGGA	0.0235
ACCAAACT	-0.0181
AATTGACC	0.0635
ATACAATC	0.236
ATCAATTC	0.135
GTTCCGCA	0.0832
ATTCCAAG	0.0681
CGGATGCA	-0.0215
CTATACTA	0.21
ATTACTCA	0.162
TCCGGAAA	0.411
GGTATGAA	0.114
GGCCGGAC	0.302

Sequence	PBM E-score
AATTATAC	0.308
GAGCTGAA	0.01
AGAGTAAG	0.016
AGAATGCA	0.0147
CGATAAAA	0.303
TCCGTAGA	0.361
CTCCGCTC	0.295
ACTGCTCC	-0.0101
AGATGGTA	0.0768
AATAGAGC	0.0828
AAGCATTC	0.0319
ATAATAAT	0.295
GTCACCAA	-0.0973
GTACCGCA	0.102
ACTAAAAG	0.214
GCACCCAC	-0.155
AAATTAAA	0.333
CGATTCCA	0.0585
GTGGGAAA	-0.0448
AGAGTCCT	-0.114
CTTTCGGC	0.0219
CTGCGGAA	-0.0948
AGATTCAT	0.0265
GATCAAAC	-0.00328

Sequence	PBM E-score
CTCCGCTA	0.301
AGCCGGTG	0.00841
CCGGAACG	0.202
ATCGACCC	0.0935
ACGGAAAG	0.25
AGATATTA	0.211
CCACACGG	-0.0635
CCGGGCCG	0.155
AGCTCAAG	-0.092
CAATTTCA	0.00344
GGCGGAGA	0.23
AGCAAATG	-0.0134
GTCTTAAA	0.00721
TAACAGGA	0.0331
AAATCCGG	0.36
GGGGCCAC	-0.304
AGAGGGGG	-0.322
GCAGAGGA	-0.102
GAATAAAA	0.242
AGCCCCAA	-0.358
GATCGGGC	-0.0436
CCCGGACC	0.339
